# Screens: PubChem, National Center for Advancing Translational Sciences (NCATS)
# Most compounds without a hit are left out; they make up all but 5.3% or so of the library.
# Six1-Eya2 blk: Six1/Eya2 interaction inhibition; activity change, % (no concentration beside the values); Q15475+O00167; AlphaScreen GST-Six1/His-Eya2 binding, biochemical; active compounds read low; AID 651725; 0.56% of 360,000 active; in the data active means activity change below about -65%; inconclusive means mostly about -30% to -63%
#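 Compounds are tested against tagged Six1 and Eya2 proteins bridged by glutathione donor and nickel acceptor beads; after a one-hour incubation at 37 °C without light, AlphaScreen emission is recorded.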
# JMJD2A Tudor: JMJD2A Tudor domain (human) inhibition. O75164. AlphaScreen JMJD2A-Tudor / H3K4me3 peptide binding. Potency, µM (series often up to 114 µM), hits mostly inhibitors. 4.4% of 390,000 active; further: nearly all actives have a fitted effect of over 50% in size
# CtBP-E1A inh: blocks the CtBP interaction with E1A. AlphaScreen GST-E1A/His-CtBP binding, 1536-well; active compounds read low. activity change, % (no concentration beside the values). 0.49% of 340,000 active; in the data active means activity change below about -65%; inconclusive means mostly about -30% to -63%
#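 In 5 uL wells, 23 nL compound meets equimolar GST-E1A and His-CtBP (5X stock 125 nM each) for 2 h, 37 °C. Beads (5X, 50 ug/mL) then 1 h, 37 °C, dark.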
# TDP1 block: inhibitors of human tyrosyl-DNA phosphodiesterase TDP1 | Q9NUW8 | recombinant TDP1, AlphaScreen DNA substrate cleavage | Potency, µM (titrated, usually from 130 µM), hits mostly inhibitors | 0.28% of 350,000 active; further: nearly all actives have a fitted effect of over 40% in size
#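 Tdp1 1 nM final; 15 min RT w/ cpd; substrate 15 nM, 5 min; beads 10 ug/ml, 10 min; AlphaScreen read. Neg ctrl: no enzyme.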
# BAZ2B block: inhibitors of human BAZ2B bromodomain | 4.4% of 360,000 active | Q9UIF8 | Potency, µM (highest dose often 114 µM), most hits filed as inhibitors | AlphaScreen BAZ2B-H3K14Ac peptide displacement; further: nearly all actives have a fitted effect of over 60% in size
#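 Inhibition is scored as reduced AlphaScreen emission. The BAZ2B/b-H3(5-23)K14Ac complex (50 nM each) in PBS pH 7.4, 0.01% Tween-20 meets compound (up to 110 uM) for 30 min at RT before bead addition.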
# HP1b chromo inh: blocks HP1-beta chromodomain binding to methylated histone tails; P83916; AlphaScreen HP1-beta / biotin-H3K9me3 peptide binding; Potency, µM (top dose mostly 114 µM), hits mostly inhibitors; 0.56% of 390,000 active; AID 540317; further: nearly all actives have a fitted effect of over 70% in size
# Target sequence (P83916 whole entry, looked up): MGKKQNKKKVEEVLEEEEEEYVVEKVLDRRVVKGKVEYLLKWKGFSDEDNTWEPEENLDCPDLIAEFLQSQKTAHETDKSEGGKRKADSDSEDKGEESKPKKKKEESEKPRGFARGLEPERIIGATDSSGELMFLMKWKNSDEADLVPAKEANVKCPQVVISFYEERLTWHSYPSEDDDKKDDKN
#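 AlphaScreen: HP1-beta (50 nM) preformed 30 min with biotin-H3(1-18)K9me3 peptide (50 nM) in PBS pH 7.4, 0.01% Tween-20. Compound added for 30 min at RT, then streptavidin donor/nickel chelate acceptor beads (10 ug/mL) for 30 min.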
# A number is an active result; – = inactive; ? = inconclusive; · = no result shown; [ ] = remark or other dose. Unless noted, the call rests on the fitted dose curve; in most records, active means well fitted inhibition curve with a large enough effect; inconclusive means small, poorly fitted or top-dose-only effect; inactive means no such curve, though single readings can be large or run the other way.
SMILES,Six1-Eya2 blk,JMJD2A Tudor,CtBP-E1A inh,TDP1 block,BAZ2B block,HP1b chromo inh
ON=C1c2ccccc2-c2ccccc21,–,–,–,·,–,–
OCC[C@@H]1C[C@H](O)[C@@H](O)[C@]2(OCCc3ccccc32)O1,-83.2,–,–,·,–,–
CC(=O)C(Sc1nn(C)c(=S)s1)C(=O)Nc1ccccc1 (stereo not drawn),–,50.1µM,–,–,?,?
CCOC(=O)c1c2c(n(Cc3ccccc3)c1C)C(=O)C(=O)c1ccccc1-2,?,7.08µM,-79.2,·,·,25.1µM
Cc1[nH]c2ccccc2c1CCN(Cc1cccnc1)C(=S)NC(C)(C)C,–,?,·,·,?,–
CCN1/C(=C/C=C/c2sc3ccccc3[n+]2CC)Sc2ccccc21,?,–,?,·,14.1µM,–
O=c1[nH]n2c(=O)c3c([nH]c2c1N=Nc1cccc(Cl)c1)CCC3,?,4µM,–,–,35µM,?
CCOc1ccc2ncc(C(=O)c3ccc(OC)cc3)c(N3CCN(CC)CC3)c2c1,–,–,?,–,?,–
S=c1[nH]nc(-c2cccc(Cl)c2)n1/N=C/c1ccc(-c2ccccc2Br)o1,–,–,–,–,–,–
CC(C)NC(=O)C1CCN(C(=O)N2CCOc3ccc(Cl)cc32)CC1,·,?,·,–,–,–
CCC1CN(C(=O)N2CCC(C(=O)NCCc3ccccc3C)CC2)c2ccccc2O1 (stereo not drawn),·,–,·,–,79µM,–
COc1cc(NC(=O)N2CCC(CN3CCCC3)CC2)cc(OC)c1OC,·,–,·,–,–,–
COc1cccc(-n2c(C)c3c(OC)cccc(=O)c3c2C)c1,–,?,–,–,56µM,–
CC(C(=O)Nc1ccccc1)n1nnc2sc3c(c2c1=O)CCCC3 (stereo not drawn),·,–,·,–,–,–
Cc1occc1-c1n[nH]c(=S)n1-c1ccccc1,–,7.1µM,–,–,–,–
S=c1[nH]nc(-c2ccco2)n1/N=C/C(Cl)=C/c1ccccc1,–,?,–,–,?,?
c1ccc2[nH]c(CN3CCOCC3)nc2c1,–,–,–,–,–,–
CC1CCCN(c2ccc(C(=O)NCc3ccco3)cc2[N+](=O)[O-])C1 (stereo not drawn),?,56µM,–,–,45µM,?
OCC[C@@H]1C[C@H](O)[C@@H](O)[C@@]2(OCCc3ccccc32)O1,–,–,–,·,–,–
CN(C)S(=O)(=O)c1cccc(NC(=O)CSc2cccc3cccnc23)c1,-91.4,?,-91.1,–,56.2µM,–
CCc1ccc(NC(=O)C(=O)NCC(c2ccc3c(c2)OCO3)N2CCOCC2)cc1 (stereo not drawn),·,–,·,–,–,–
C#CCOCCOCCOCCNc1nc(N2CCN(C(=O)[C@H](CCCCN)n3cc(CN)nn3)CC2)nc(N2CCN(C(=O)[C@H](CCC(=O)O)n3cc([C@@H](N)[C@H](C)CC)nn3)CC2)n1,–,56µM,–,–,·,–
O=C(NC1CCN(Cc2cccc([N+](=O)[O-])c2)CC1)c1ccccc1,–,–,–,·,–,–
COCCNC(=S)N1CCN(Cc2ccc3c(c2)OCO3)CC1,–,–,–,–,–,–
COc1ccccc1N1CCN(C2CCN(S(=O)(=O)c3ccc(NC(C)=O)cc3)CC2)CC1,–,–,–,·,–,–
SMILES,Six1-Eya2 blk,JMJD2A Tudor,CtBP-E1A inh,TDP1 block,BAZ2B block,HP1b chromo inh
CC1CN(CCCOc2ccc([N+](=O)[O-])cc2)CC(C)O1 (stereo not drawn),–,14µM,–,–,–,?
COc1cccc(/C=N/Nc2ncnc(Cl)c2N)c1O,-88,–,-79,–,7.9µM,–
O=C1C=CC(=Nc2ccc3c(c2)C(=O)c2ccccc2-3)O1,?,–,?,·,·,–
COC(=O)COc1ccc(C2Nc3c(Cl)ccc(C(=O)O)c3C3C=CCC32)cc1 (stereo not drawn),?,44.7µM,–,·,50.1µM,?
COCCNC(=O)c1c(C)oc2nc(C)nc(N3CCOCC3)c12,·,–,·,–,–,–
CCOc1ccc(Nc2n[nH]c(=S)s2)cc1,–,?,–,–,–,–
